A number with no mark means an inactive call. Calls follow the shape of the dose curve; as a rule, active = well fitted curve in the direction sought with a large enough effect; inconclusive = small, poorly fitted or top-dose-only effect, or another doubt; inactive = no such curve, though single readings can be large; an effect the other way counts as inactive or inconclusive. Records with an inconclusive call do not appear.
test system: Nanoluciferase (engineered Oplophorus gracilirostris luciferase); experiment: Primary Nanoluciferase (NLuc) qHTS assay for identification of artifact compounds. (AID 1845222); conditions: NLuc-conditioned medium, Nano-Glo luminescence, 5 min; series mostly up to 54.1 µM; activity, negative = inhibition: at the top concentration;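 also: 0% = DMSO and -100% = no enzyme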
Procedure, shortened: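 Luminescence from secreted NLuc (filtered, 1:55-diluted S16 cell medium) read 5 min after Nano-Glo substrate; compounds preincubated 15 min, RT. Hill fits of inhibition normalized to DMSO and no-enzyme.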

Row | Structure (SMILES) | activity, negative = inhibition
1 | CC(C)[C@H]1CC[C@@]2(O)COC(=O)[C@H]2[C@@H]1/C=C(\CO)C(=O)O | 0.481%
2 | CS(=O)(=O)N(CC(=O)NCC1CC1)c1cc(C(F)(F)F)ccc1Cl | -9.07%
3 | CC(=O)O[C@@H]1[C@@H](OC(=O)/C=C/c2ccccc2)[C@@H](OC(C)=O)[C@H](O[C@H]2[C@@H]3C=CO[C@@H](O[C@@H]4O[C@H](CO)[C@@H](O)[C@H](O)[C@H]4O)[C@@H]3[C@@]3(CO)O[C@@H]23)O[C@H]1C | 4.83% [at 25.7 µM]
4 | CC1(C)[C@@H](O)CC[C@]2(C)[C@H]3CC=C4[C@@H]5C[C@](C)(C(=O)O)CC[C@]5(C)CC[C@@]4(C)[C@]3(C)CC[C@@H]12 | 0.282%
5 | NCc1ccc(Nc2ncc(F)c(Nc3ccccc3)n2)cc1 | 1.12%
6 | CC(=O)O[C@@H]1[C@@H](O)[C@H](C)O[C@@H](O[C@H]2[C@@H]3C=CO[C@@H](O[C@@H]4O[C@H](CO)[C@@H](O)[C@H](O)[C@H]4O)[C@@H]3[C@@]3(CO)O[C@@H]23)[C@@H]1OC(=O)/C=C/c1ccccc1 | -2.1% [at 25.7 µM]
7 | COc1c(C)c(OCC(O)C(C)(C)O)cc2c1COC2=O (centres undefined) | -2.1%
8 | C[C@@H]1O[C@@H](O[C@H]2[C@H](O[C@H]3[C@H](O[C@H]4CC[C@@]5(C)C(CC[C@]6(C)C5CC=C5[C@@H]7CC(C)(C)C[C@@H](O)[C@]7(C)CC[C@]56C)[C@@]4(C)CO)O[C@H](C(=O)O)[C@@H](O)[C@@H]3O)OC[C@H](O)[C@@H]2O)[C@H](O)[C@H](O)[C@H]1O (some centres undefined) | -0.768% [at 11.6 µM]
9 | CCOc1ccc(S(=O)(=O)n2c(C)nc3ccccc32)cc1 | 0.31% [at 25.7 µM]
10 | Cc1ccc(NC(=O)C(=O)NC2CC(C)(C)NC(C)(C)C2)cc1 | -6.81%
11 | CC1=C(C(=O)O)/C(=C\CO[C@@H]2O[C@H](CO)[C@@H](O)[C@H](O)[C@H]2O)C(OC(=O)/C=C\c2ccc(O)cc2)C1 (some centres undefined) | 1.88% [at 25.7 µM]
12 | C=C(C)C1CCC2(C(=O)O)CCC3(C(=O)O)C(CCC4C5(C)CCC(O)C(C)(C(=O)O)C5CCC43C)C12 (centres undefined) | -4.28% [at 25.7 µM]
13 | COc1c2c(c(CO)c3c1C(=O)OC3)OC1(C)CCC3(O)C(C)(C)OC(=O)CCC3(C)C1C2 (centres undefined) | 2.14% [at 25.7 µM]
14 | OCCc1ccc(O[C@@H]2O[C@H](CO)[C@@H](O)[C@H](O)[C@H]2O)cc1 | 2.54%
15 | C[C@@H]1CCC2C(C)(C)[C@H](O)CC[C@]2(C)[C@@]12Cc1c(O)cc3c(c1O2)CN([C@@H](CCC(=O)O)C(=O)O)C3=O (some centres undefined) | 4.8% [at 25.7 µM]
16 | CC(=O)O[C@@H]1[C@H](O[C@@H]2O[C@@H](CO)[C@H](O)[C@H]2O)[C@@H](O[C@@H]2O[C@@H](C)[C@H](O[C@@H]3OC[C@@H](O)[C@H](O)[C@H]3O)[C@@H](O)[C@H]2O)[C@H](OC(=O)[C@]23CCC(C)(C)C[C@H]2C2=CCC4[C@@]5(C)CC[C@H](O[C@@H]6O[C@H](C(=O)O)[C@@H](O)[C@H](O)[C@H]6O[C@@H]6O[C@H](CO)[C@H](O)[C@H](O)[C@H]6O)[C@@](C)(C=O)C5CC[C@@]4(C)[C@]2(C)CC3)O[C@@H]1C (some centres undefined) | 0% [at 11.6 µM]
17 | C[C@@H]([C@@H](O)c1ccc(O)cc1)N1CCC(O)(c2ccccc2)CC1 | 2.53%
18 | CC1(C)CC2C(O)c3cocc3CC(C)(O)C2C1 (centres undefined) | 2.55%
19 | Cn1c(=O)n(-c2ccc(C(C)(C)C#N)cc2)c2c3cc(C#Cc4cccnc4)ccc3ncc21 | 2.75% [at 25.7 µM]
20 | CN1CCN(C2CCC(n3cc(-c4ccc(Oc5ccccc5)cc4)c4c(N)ncnc43)CC2)CC1 (centres undefined) | -1.77%

test system: not listed separately; experiment: Primary redox qHTS assay for identification of artifact compounds. (AID 1845223); conditions: Amplex Red/HRP redox cycling with DTT, fluorescence; series mostly up to 53.8 µM; redox activity (% of DA3003): at the top concentration;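 also: 0% = DMSO and 100% = reference compound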
Procedure, shortened: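 Redox-cycling detection via DTT (250 uM final) oxidation coupled to Amplex Red (25 uM)/HRP (250 mU/mL) in HBSS. 15 min preincubation plus 30 min after DTT, room temperature. Ex/Em 525/598 nm; 4-parameter Hill fit against DMSO and 10 uM DA3003.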

Row | Structure (SMILES) | redox activity (% of DA3003)
21 | COc1ccccc1Oc1ccc(N(Cc2cccnc2)S(=O)(=O)CC(F)(F)F)cc1 | 16.5%
22 | C=CC(C)(O)CC/C=C(\C)C(=O)OC1C(O)C(CO)OC(OC(=O)C23CCC(C)(C)CC2C2=CCC4C5(C)CCC(OC6OC(COC7OCC(OC(C)=O)C(O)C7OC7OC(COC(C)=O)C(O)C(O)C7O)C(O)C(O)C6O)C(C)(C)C5CCC4(C)C2(C)C(O)C3O)C1OC1OCC(OC2OCC(O)C(OC3OCC(O)C(O)C3O)C2O)C(O)C1O (centres undefined) | -2.76% [at 6.41 µM]
23 | O=C(CO)[C@@H](O)[C@H](O[C@@H]1O[C@H](CO)[C@H](O)[C@H](O)[C@H]1O)[C@H](O)CO | -2.58%
24 | C/C1=C\CCC(C)CCO[C@@H]2O[C@H](CO[C@@H]3OC[C@H](O)[C@H](O)[C@H]3OC1=O)[C@@H](O)[C@H](O)[C@H]2O (some centres undefined) | -1.11% [at 25.6 µM]
25 | Cc1csc(NC(=O)c2ccc(COc3cccc(Cl)c3)o2)n1 | -2.07%
26 | COC(=O)C[C@H]1C(C)(C)[C@H](OC(C)=O)C2CC3=C4CC(=O)O[C@@H](c5ccoc5)[C@]4(C)CCC3[C@@]1(C)C2=O (some centres undefined) | 6.51% [at 25.6 µM]
27 | CC(=O)O[C@]1(C(C)=O)CC[C@H]2[C@@H]3C[C@H](C)C4=CC(=O)C=C[C@]4(C)[C@@]3(F)[C@@H](O)C[C@@]21C | -3.92%
28 | CCCC1(c2ccccc2)NC(=O)N(CC(=O)N(C)Cc2c(F)cccc2Cl)C1=O (centres undefined) | 11.2%
29 | C=CC(C)(O)CC[C@H]1C(=C)CCC2[C@](C)(C(=O)O)CCC[C@@]21C (some centres undefined) | -6.33%
30 | C=CC(C)(O)C(O)CC1C(C)(O)C(O)C(O)C2C(C)(C)CCCC21C (centres undefined) | 9.51%
31 | C[C@@H]1C[C@@H](O)[C@@]23CO[C@@H](O)[C@@H]2CCC[C@@H]3[C@@]12C[C@@H](c1ccoc1)OC2=O | -12.7%
32 | OC[C@H]1O[C@@H](OC(CCCCc2ccc(O)cc2)CCc2ccc(O)cc2)[C@H](O)[C@@H](O)[C@@H]1O (some centres undefined) | -10.5% [at 25.6 µM]
33 | Cc1cc(Nc2ncc3cc(-c4c(Cl)cccc4Cl)c(=O)n(C)c3n2)ccc1F | -9.61%
34 | CC1(C(=O)O)CCCC2(C)C3=CCC4CC3(CCC12)CC4CO (centres undefined) | -5.51%
35 | C[C@H](O)[C@H](O)/C=C/c1cccc(O)c1CO | -8.38%
36 | CC1(C)C2CC=C(COC3OC(COC4OCC(O)(CO)C4O)C(O)C(O)C3O)C1C2 (centres undefined) | -13.9% [at 25.6 µM]
37 | C=CC(C)(C)C12C=C(OC)C(=O)N3C(C(C)C)C(=O)NC31N(OC)c1ccccc12 (centres undefined) | 13.8% [at 25.6 µM]
38 | [N-]=[N+]=N[C@]1(CO)O[C@@H](n2ccc(=O)[nH]c2=O)[C@@H](O)[C@@H]1O | -3.92%
39 | COC(=O)C[C@H]1C(C)(C)[C@H](OC(=O)C(C)C)[C@@]2(O)C(=O)[C@]1(C)C1CC[C@]3(C)C(CC(=O)O[C@H]3c3ccoc3)[C@]13O[C@@H]32 (some centres undefined) | 18.2% [at 25.6 µM]
40 | CC(C)[C@H]1CC[C@@]2(O)COC(=O)[C@H]2[C@@H]1/C=C(\CO)C(=O)O | -12.4%

Row | Structure (SMILES) | redox activity (% of DA3003)
41 | CS(=O)(=O)N(CC(=O)NCC1CC1)c1cc(C(F)(F)F)ccc1Cl | -0.417%
42 | CC(=O)O[C@@H]1[C@@H](OC(=O)/C=C/c2ccccc2)[C@@H](OC(C)=O)[C@H](O[C@H]2[C@@H]3C=CO[C@@H](O[C@@H]4O[C@H](CO)[C@@H](O)[C@H](O)[C@H]4O)[C@@H]3[C@@]3(CO)O[C@@H]23)O[C@H]1C | 5.22% [at 25.6 µM]
43 | CC1(C)[C@@H](O)CC[C@]2(C)[C@H]3CC=C4[C@@H]5C[C@](C)(C(=O)O)CC[C@]5(C)CC[C@@]4(C)[C@]3(C)CC[C@@H]12 | 0.576%
44 | NCc1ccc(Nc2ncc(F)c(Nc3ccccc3)n2)cc1 | -1.81%
45 | CC(=O)O[C@@H]1[C@@H](O)[C@H](C)O[C@@H](O[C@H]2[C@@H]3C=CO[C@@H](O[C@@H]4O[C@H](CO)[C@@H](O)[C@H](O)[C@H]4O)[C@@H]3[C@@]3(CO)O[C@@H]23)[C@@H]1OC(=O)/C=C/c1ccccc1 | -8.51% [at 25.6 µM]
46 | COc1c(C)c(OCC(O)C(C)(C)O)cc2c1COC2=O (centres undefined) | -3%
47 | C[C@@H]1O[C@@H](O[C@H]2[C@H](O[C@H]3[C@H](O[C@H]4CC[C@@]5(C)C(CC[C@]6(C)C5CC=C5[C@@H]7CC(C)(C)C[C@@H](O)[C@]7(C)CC[C@]56C)[C@@]4(C)CO)O[C@H](C(=O)O)[C@@H](O)[C@@H]3O)OC[C@H](O)[C@@H]2O)[C@H](O)[C@H](O)[C@H]1O (some centres undefined) | 17.9% [at 11.5 µM]
48 | CCOc1ccc(S(=O)(=O)n2c(C)nc3ccccc32)cc1 | 1.96% [at 25.6 µM]
49 | Cc1ccc(NC(=O)C(=O)NC2CC(C)(C)NC(C)(C)C2)cc1 | -2.3%
50 | CC1=C(C(=O)O)/C(=C\CO[C@@H]2O[C@H](CO)[C@@H](O)[C@H](O)[C@H]2O)C(OC(=O)/C=C\c2ccc(O)cc2)C1 (some centres undefined) | 11.2% [at 25.6 µM]
51 | C=C(C)C1CCC2(C(=O)O)CCC3(C(=O)O)C(CCC4C5(C)CCC(O)C(C)(C(=O)O)C5CCC43C)C12 (centres undefined) | -14.8% [at 25.6 µM]
52 | COc1c2c(c(CO)c3c1C(=O)OC3)OC1(C)CCC3(O)C(C)(C)OC(=O)CCC3(C)C1C2 (centres undefined) | -4.51% [at 25.6 µM]
53 | OCCc1ccc(O[C@@H]2O[C@H](CO)[C@@H](O)[C@H](O)[C@H]2O)cc1 | -8.56%
54 | C[C@@H]1CCC2C(C)(C)[C@H](O)CC[C@]2(C)[C@@]12Cc1c(O)cc3c(c1O2)CN([C@@H](CCC(=O)O)C(=O)O)C3=O (some centres undefined) | 10.7% [at 25.6 µM]
55 | CC(=O)O[C@@H]1[C@H](O[C@@H]2O[C@@H](CO)[C@H](O)[C@H]2O)[C@@H](O[C@@H]2O[C@@H](C)[C@H](O[C@@H]3OC[C@@H](O)[C@H](O)[C@H]3O)[C@@H](O)[C@H]2O)[C@H](OC(=O)[C@]23CCC(C)(C)C[C@H]2C2=CCC4[C@@]5(C)CC[C@H](O[C@@H]6O[C@H](C(=O)O)[C@@H](O)[C@H](O)[C@H]6O[C@@H]6O[C@H](CO)[C@H](O)[C@H](O)[C@H]6O)[C@@](C)(C=O)C5CC[C@@]4(C)[C@]2(C)CC3)O[C@@H]1C (some centres undefined) | 1.35% [at 11.5 µM]
56 | C[C@@H]([C@@H](O)c1ccc(O)cc1)N1CCC(O)(c2ccccc2)CC1 | -4%
57 | CC1(C)CC2C(O)c3cocc3CC(C)(O)C2C1 (centres undefined) | -3.79%
58 | Cn1c(=O)n(-c2ccc(C(C)(C)C#N)cc2)c2c3cc(C#Cc4cccnc4)ccc3ncc21 | -10.7% [at 25.6 µM]
59 | CN1CCN(C2CCC(n3cc(-c4ccc(Oc5ccccc5)cc4)c4c(N)ncnc43)CC2)CC1 (centres undefined) | 16.9%

Source: PubChem BioAssay (NCATS)
